In PubChem BioAssay AID463173 (ICCB-Longwood Screening Facility, Harvard Medical School, 2010):
Out of some 52,000 compounds screened, about 4,300 (8.3%) were called active. For the sample, actives were picked, then their nearest neighbours and some compounds at random. A number with no mark means an inactive call. No stated cut-off is given here; in the data, active means survival mostly below about 52% (no sharp cut-off); inactive means mostly above about 56%.

tested on: DeltatarO mutant; assay: S. aureus survival, RN4220 and DeltatarO strains – OD600, teichoic acid synthesis inhibitors, primary screen (AID 463173); details: S. aureus RN4220 wild type/DeltatarO growth, OD600, 18 h, hits give low values, screened at 18.75 µg/mL (by protocol)

SMILES | survival
OCCNc1nc(-c2cccnc2)nc2ccccc12 | 93%
COc1ccc(Cl)cc1NC(=O)CSc1nnc(C)n2c1cc1occc12 | 50%
COc1cc(OC)c(NC(=O)CCc2c(C)nc3ncnn3c2C)cc1Cl | 97%
Cc1ccc2c(=O)cc(C(=O)Nc3nc4ccc(Cl)cc4s3)oc2c1 | 25% (active)
CCOC(=O)N1CCc2c(sc3c2c(=O)n(-c2ccc(Cl)cc2)c(=O)n3CC(C)C)C1 | 94%
CC1C(=NO)C(C)C(c2ccccc2)NC1c1ccccc1 (stereo not given) | 99%
COc1ccc(Br)cc1CNC(=O)c1ccc2c(c1)nc1n2CCC(C)C1 (stereo not given) | 75%
CCN1CCN(C(=O)c2ccc3c(c2)N(Cc2cccc(F)c2)C(=O)c2ccccc2S3)CC1 | 85%
COc1ccc(C(=O)c2oc3ccccc3c2NC(=O)c2cccc(OC)c2)cc1 | 58%
O=C(c1cc2c(s1)-c1ccccc1OC2)N1CCN(c2ccc(F)cc2)CC1 | 59%
Cc1cccc(N2C(=O)CS/C2=N/NC(=O)c2cccc(Cl)c2)c1 | 97%
O=c1sc2ccccc2n1CCc1ccccc1 | 104%
CCOC(=O)c1cc(S(=O)(=O)Nc2ccc(OC)c(Cl)c2)[nH]n1 | -4% (active)
c1coc(-c2nc3ccccn3c2Nc2ccc3c(c2)OCCO3)c1 | 53% (active)
CC(=O)c1cccc(NC(=O)Cn2cc(C(=O)c3cccc(Cl)c3)c(=O)c3ccc(C)nc32)c1 | 56%
CC(C)(C)OC(=O)N1CCC(c2c(C(=O)NCc3cccs3)cnn2-c2ccc(F)cc2F)CC1 | 72%
CC(=O)Nc1ccc(S(=O)(=O)N(Cc2ccccc2)Cc2ccccc2)cc1 | 54% (active)
COc1ccc(CNC(=O)C2CCCN(S(=O)(=O)c3ccc4c(ccn4C)c3)C2)c(OC)c1 (stereo not given) | 25% (active)
COc1cccc(CNC(=O)CN2C(=O)N(c3ccc(C)cc3C)S(=O)(=O)c3ccccc32)c1OC | 65%
O=C(Nc1ccc(S(=O)(=O)N2CCCCC2)cc1)C1CCCCC1 | 97%
CC1CCc2c(sc(NC(=O)c3ccc(Cl)cc3Cl)c2C#N)C1 (stereo not given) | 71%
CCOc1cc(/C=C(\C#N)C(=O)Nc2ccc(C)cc2)ccc1OCc1cc(=O)n2nc(CC)sc2n1 | 68%
Cc1cc(NC(=O)C2CCCN(S(=O)(=O)c3ccc(Br)s3)C2)ccc1Br (stereo not given) | 68%
CCc1ccc(NC(=O)CC2C(=O)NCCN2C(=O)c2ccccc2OC)cc1 (stereo not given) | 109%
CSc1ccc(CCNC(=O)c2cnn(-c3ccccc3)c2-n2cccc2)cc1 | 46% (active)

SMILES | survival
CCCN(C(=O)c1cc2c(=O)oc3ccccc3c2s1)c1ccccc1C | 54%
COc1ccc(N2CCN(C(=O)C3CCN(S(=O)(=O)c4cn(C)cn4)CC3)CC2)cc1 | 69%
CC1=C(C#N)C(c2cccc(Oc3ccccc3)c2)C2=C(CCCC2=O)N1 (stereo not given) | 54%
Cc1ccc(OCCCC(=O)Nc2ccc3c(c2)OCO3)cc1 | 100%
COc1ccc(C(=O)Oc2c(Sc3ccccc3)c(C)nn2-c2ccccc2)cc1OC | 47%
Cc1ccccc1NC(=O)CSc1nc2c(c(=O)n(C)c(=O)n2C)n1Cc1ccccc1F | 56%
CCOc1ccc(CNC(=O)Cn2c(=O)c3cccn3c3ccccc32)cc1 | 60%
Cc1ccc(N2CC(NC(=O)c3cc4ccccc4o3)CC2=O)cc1 (stereo not given) | 99%
COc1ccc(CNCc2c(C(=O)O)c(C)n(Cc3ccccc3C)c2C)cc1OC | 91%
Cc1ccc(S(=O)(=O)CC(=O)Nc2sc3c(c2C#N)CCCC3)cc1 | 119%
Cc1c(Cl)cccc1-c1ccc(C(=O)Nc2ccc3oc(-c4cccnc4)nc3c2)o1 | 55%
C=CCn1c(C(=O)OCC)cc2oc(C)cc21 | 119%
CCS(=O)(=O)c1ncc(Cl)c(C(=O)NCc2ccccc2)n1 | 50%
CC(=O)c1ccc(N2CCN(c3ncnc4onc(C)c34)CC2)cc1 | 55%
CCOc1ccccc1C(=O)Nc1cccc2ccc(C)nc12 | 68%
CCOC(=O)c1cc(-c2ccccc2)n(-c2cccc(C(=O)Nc3ccc(OC)cc3)c2)c1C | 83%
O=C(NCc1ccccc1)c1ccc2c(c1)sc1nc(-c3ccc(F)cc3)cn12 | 101%
Cc1[nH]c2ccc(F)cc2c1CCNC(=O)c1cc2cc(Cl)ccc2oc1=O | 52%
CCOC(=O)c1c(NC(=O)COc2ccc(Cl)cc2C)sc2c1CCCCC2 | 75%
COc1cc2ccccc2cc1C(=O)Nc1ccc2oc(-c3ccc(Cl)cc3)nc2c1 | 59%
Cc1cccc2c1-c1sc(C(=O)NCCc3ccc(Cl)cc3)cc1CO2 | 86%
CCCCC(=O)Nc1nnc(S(=O)(=O)N(CC)c2cc(C)cc(C)c2)s1 | 66%
COc1ccc(C(=O)NCCn2cc(SCC(=O)Nc3ccc4c(c3)OCCO4)c3ccccc32)cc1 | 153%
O=C(CSc1nc2ccccc2nc1Cc1ccccc1)Nc1ccc2c(c1)OCO2 | 75%
Cc1ccccc1Cn1c(=O)n(-c2ccc(Cl)cc2)c(=O)c2c3c(sc21)CCCC3 | 114%

SMILES | survival
Cc1n[nH]c(=S)n1CC1CCCO1 (stereo not given) | 77%
O=C(CNS(=O)(=O)c1ccc(Cl)cc1)NN=C1CCCCC1 | 92%
COc1ccc(-n2nc(C(=O)N3CCN(c4ccc(F)cc4)CC3)c3c4ccccc4n(C)c3c2=O)cc1 | 69%
COc1ccc2c(C)cc(SCC(=O)Nc3nsc(-c4ccccc4C)n3)nc2c1 | 35% (active)
Cc1ccc(C)c(N2CCN(C(=O)CCc3nnc4n(C)c(=O)c5ccccc5n34)CC2)c1 | 95%
COc1ccc(CC(=O)Nc2ccc3nc(Nc4cccc(Cl)c4)cc(C)c3c2)cc1 | 98%
Cc1c(C(=O)OCCOc2ccccc2)[nH]c2c1C(=O)CC(c1ccccc1Cl)C2 (stereo not given) | 80%
COc1ccc(-c2nc3ccc(NS(=O)(=O)c4ccccc4)cc3o2)cc1 | 36% (active)
CCOc1ccc(NC(=O)c2oc3ccccc3c2NC(=O)Cc2cccs2)cc1 | 82%
Cc1ccccc1NC(=O)Nc1nnc(N(C)Cc2ccccc2)s1 | 85%
CCOc1ccc(-n2c(SCC(=O)Nc3cc(C)ccc3C)nc3c([nH]c4ccccc43)c2=O)cc1 | 75%
COC(=O)c1scc(-c2ccc(C)cc2)c1S(=O)(=O)N1CCN(c2ccccc2)CC1 | 72%
O=C(COc1ccccc1)Nc1nnc(S(=O)(=O)N2CCCC2)s1 | 39% (active)
CCOC(=O)C1=C(c2ccccc2)OC(N)=C(C#N)C1c1ccncc1 (stereo not given) | 87%
CCOC(=O)CSc1nc2c(sc3ccccc32)c(=O)n1CCO | -5% (active)
O=C(Nc1ccc(Br)cc1)c1cc2nc(-c3ccccc3)cc(-c3ccccc3)n2n1 | 65%
Cc1ccc(C(=O)Nc2nnc(S(=O)(=O)N3CCc4ccccc43)s2)cc1 | 26% (active)
Nc1nnc(CCc2ccccc2)s1 | 80%
COc1ccc(CCNC(=O)NCc2noc3ccccc23)c(OC)c1 | 62%
CCOC(=O)c1ccc2ncc(C(=O)OCC)c(NCCc3ccc(OC)c(OC)c3)c2c1 | 53%
O=C(Cn1c(=O)nc(-c2ccccc2)c2cc(Cl)ccc21)N1CCN(c2ccc(F)cc2)CC1 | 99%
Cc1ccccc1NC(=O)c1sc2nc(-c3ccncc3)ccc2c1N | 39%
O=C(O)CC1CCS(=O)(=O)C1 (stereo not given) | 62%
COc1ccc(N2CCN(c3oc(/C=C/c4cc(OC)c(OC)c(OC)c4)nc3C#N)CC2)cc1 | 49% (active)
CC(C)CCNC(=O)[C@@H](c1ccccc1)N1Cc2ccccc2C1=O | 12% (active)

SMILES | survival
CN(C(=O)C(=O)Nc1ccc2nc3n(c(=O)c2c1)CCCCC3)c1cccc(C(F)(F)F)c1 | 76%
CN1CCN(S(=O)(=O)c2cccc(S(=O)(=O)c3ccc(Cl)c(Cl)c3)c2)CC1 | 102%
COc1ccc(NC(=O)c2sc3nc(-c4cc5ccc(OC)cc5oc4=O)[nH]c(=O)c3c2C)cc1 | 46% (active)
Cc1ccc(C)c(CN2C(=O)CSc3ccc(C(=O)NCc4ccc(F)cc4)cc32)c1 | 46% (active)
COc1cccc(C(C(=O)NCC2CCCO2)N(CC2CCCO2)C(=O)CC2C(=O)c3ccccc3S2(=O)=O)c1 (stereo not given) | 90%
COC(=O)C1=NN(C(=O)c2cccc(OC)c2)C(C)(O)C1 (stereo not given) | 104%
Cc1ccc(Cn2c(SCc3ccc(C(=O)N4CCCCCC4)cc3)nc3ccncc32)cc1 | 71%
N#C/C(=C/c1ccccc1Cl)c1nc(-c2cc3ccccc3oc2=O)cs1 | 81%
COC(=O)c1cc2oc3ccccc3c2n1Cc1ccccc1Cl | 72%
Cc1nn(C(C)(C)C)c(OC(=O)c2cccc(F)c2)c1Sc1ccccc1 | 24% (active)
O=C(Nc1cnn(Cc2ccc(Cl)cc2Cl)c1)c1noc2c1CCc1ccccc1-2 | 47% (active)
CCC1CN(C(=O)N2CCC(C(=O)NCc3cccc(C)c3)CC2)c2ccccc2O1 (stereo not given) | 77%
Cc1ccc(C(=O)Nc2c(-c3ccccc3)nc3ccccn23)cc1C | 34% (active)
CC(C)n1c(C(=O)OC(C(=O)NCc2ccco2)c2cccnc2)cc2sccc21 (stereo not given) | 88%
Cc1c(CCNS(=O)(=O)c2ccccc2)sc2nc(-c3ccc(Cl)cc3)nn12 | 6% (active)
CCCCN(C)c1nnc(NC(=O)Nc2cccc(C(C)=O)c2)s1 | 93%
COc1cccc(-n2cc(C(=O)Nc3cc(C)c(Cl)cc3OC)c3ccccc3c2=O)c1 | 56%
Cn1c(SCc2ccc(F)cc2)nc2ccc(C(=O)NCc3ccc(Cl)cc3)cc21 | 50%
CCOc1ccccc1NC(=O)c1ccc2c(c1)CCCN2S(C)(=O)=O | 81%
CNc1ccc(-c2nc(-c3ccncc3)no2)cc1[N+](=O)[O-] | 108%
COc1cccc(C(=O)N2c3nc(-c4ccco4)nn3C3(CCCCC3)[C@@H]3CCCC[C@@H]32)c1 | 95%
CCc1cccc(C)c1NC(=O)Cn1c(=O)cc(C(F)(F)F)c2c(C)nn(C)c21 | 85%
CCOC(=O)c1cc(NC(=O)c2ccc(Cl)cc2)c(=O)n2c1oc1ccccc12 | 34% (active)
CCOc1ccc(N(CC)C(=O)c2nn(-c3ccc(OC)cc3)c(=O)c3c2c2ccccc2n3C)cc1 | 82%
O=C(Nc1cccc(C(F)(F)F)c1)c1ccc2snnc2c1 | 111%
